# Compounds with a hit are over-represented: about 0.85% of the library has one in this group of screens.
# GAA glycogen: GAA glycogen-cleavage inhibition or activation; P10253; recombinant GAA, glycogen substrate, Amplex Red glucose oxidase fluorescence; Potency, µM (series often up to 76.4 µM), inactives show at the highest dose activity change, negative = inhibition, actives largely listed as inhibitors; 300,000 compounds, 0.38% hits; AID 2100;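 note: potency is the fitted concentration of half-maximal effect; 0% = full enzyme reaction and -100% = no-enzyme basal signal; the screen sought inhibitors and activators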
#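 Recombinant human alpha-glucosidase (4 nM final) hydrolysed bovine liver glycogen (30 ug) for 40 min at 37 C in pH 5.0 citrate/phosphate with 0.01% Tween-20. Released glucose detected by glucose oxidase/Amplex Red, Ex 573/Em 610 nm. Compounds up to 77 uM; AC50 from Hill fits.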
# FBPA coupling cs: coupling enzyme interference in Giardia aldolase counter-screen. 290,000 compounds, 0.67% hits. coupling enzyme system counterscreen, AmpLite Red fluorescence. activity change, negative = inhibition, % at 58.2 µM, hits read low; in the data active = activity change below about -30%
#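 Final compound at 57.5 uM, incubated 10 min at RT with coupling enzyme reagent (glyceraldehyde-3-phosphate), then 20 min with substrate and AmpLite Red detection. Fluorescence read at 525/598 nm; tests interference with the coupling assay, not aldolase inhibition.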
# GAA spleen mod: inhibits or activates alpha-glucosidase in human spleen homogenate; P10253; human spleen homogenate, 4-MU-alpha-glucoside fluorescence; Potency, µM (series often up to 79.9 µM), for inactives: top-dose activity change, negative = inhibition, most hits filed as inhibitors; 240,000 compounds, 0.006% hits;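 note: potency is the fitted concentration of half-maximal effect; 0% = enzyme with vehicle and -100% = no enzyme basal signal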
#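 Human spleen homogenate (1 ug) incubated with compounds and 1 mM 4-methylumbelliferyl-alpha-D-glucopyranoside in pH 5.0 citrate/phosphate buffer, 37 C, 40 min. Stopped at pH 10; 4-MU fluorescence (Ex 365/Em 440 nm); AC50 by Hill fit.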
# B2AR arrestin: agonists driving beta-arrestin recruitment to human beta2-adrenergic receptor; P07550; 330,000 compounds, 0.02% hits; beta-arrestin recruitment to beta2AR, cell-based reporter; Potency, µM (doses to about 46.1 µM), inactives show at the top dose activation, most hits filed as activators;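 note: potency is the fitted concentration of half-maximal effect; 0% = DMSO controls and full agonism = EC100 isoproterenol or metaproterenol; nearly all actives have a fitted effect of over 65% in size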
# Target sequence (P07550 whole entry, looked up): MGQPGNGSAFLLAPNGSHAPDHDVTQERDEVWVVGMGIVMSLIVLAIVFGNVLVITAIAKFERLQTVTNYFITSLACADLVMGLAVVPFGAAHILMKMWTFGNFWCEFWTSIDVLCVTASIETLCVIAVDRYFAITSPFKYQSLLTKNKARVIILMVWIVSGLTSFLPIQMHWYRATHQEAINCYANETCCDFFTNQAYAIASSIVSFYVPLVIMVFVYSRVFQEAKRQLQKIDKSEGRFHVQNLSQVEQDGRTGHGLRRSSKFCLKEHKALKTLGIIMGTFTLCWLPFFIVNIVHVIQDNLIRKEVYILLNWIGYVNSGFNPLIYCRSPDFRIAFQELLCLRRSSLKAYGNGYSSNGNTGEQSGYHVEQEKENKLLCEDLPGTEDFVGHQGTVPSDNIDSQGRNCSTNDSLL
# GAA inhib: alpha-glucosidase (human) inhibition. purified human GAA, 4-MU-alpha-glucoside fluorescence. 200,000 compounds, 0.005% hits. AID 1466. P10253. Potency, µM (doses to about 76.9 µM), inactives show at the top dose activity change, negative = inhibition, actives largely listed as inhibitors;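 note: potency is the fitted concentration of half-maximal effect; plate controls were uninhibited enzyme wells for no effect and no-enzyme background for full effect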
#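 Endpoint fluorogenic read: 20 min room-temperature reaction of 4 nM human alpha-glucosidase with 400 uM 4-methylumbelliferyl-alpha-D-pyranoside, pH 5.0, quenched with 1M NaOH/1M glycine pH 10. AC50 from Hill modeling.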
# * marks the source's active call; other numbers are inactive results; ? = inconclusive; / = no result given; [ ] = dose if it differs, or a comment. Unless noted, calls come from the whole dose curve; as a rule, active = well fitted curve in the direction sought with a large enough effect; inconclusive = small, poorly fitted or top-dose-only effect, or another doubt; inactive = no such curve, though single readings can be large; an effect the other way counts as inactive or inconclusive. Unless noted, % is set by controls: 0 for no effect and ±100 for the full control effect.
SMILES,GAA glycogen,FBPA coupling cs,GAA spleen mod,B2AR arrestin,GAA inhib
NS(=O)(=O)c1ccc(NC(=S)N2CCN(C(=O)C3CCCO3)CC2)cc1 (configuration not stated),-1.5%[76.3 µM],/,/,0.0%,/
COc1ccc(OC)c(/C=N/NC(=O)CC(=O)NCc2ccccc2)c1,4.7%,-33.3*,1.0%,-0.9%,?
COc1cc(C2CC(=O)Nc3cc4c(cc32)OCCO4)cc(OC)c1O (configuration not stated),-25.9%[76.3 µM],/,/,/,/
Cc1ccccc1NC1=C/C(=N\S(=O)(=O)c2ccc(C(=O)O)cc2)c2ccccc2C1=O,0.8%,-43.9*,/,-0.3%,/
Cc1cc(C(=O)Nc2nnc(C(F)(F)F)s2)cs1,3.5%,-34.6*,1.0%,-0.5%,/
Cc1ccc([N+](=O)[O-])cc1Nc1nc(N2CCCC2)nc(N2CCCC2)n1,31.6µM*,-1.7,/,-0.2%,/
O=C1CCCC2=C1Sc1ccccc1N2,7.08µM*,0.7,8.1%,-0.1%,/
CC[C@H](C)[C@H](NC(=O)[C@H](CC(C)C)NC(=O)[C@@H](N)CO)C(=O)NCC(=O)N[C@@H](CCCN=C(N)N)C(=O)N[C@@H](CC(C)C)C(=O)O,/,-0.4,6.6%,/,/
COc1ccc(C(=O)NNC(=O)Cc2ccc(-c3ccccc3)cc2)cc1OC,5.6%,-1.0,6.4%,0.0%,-2.9%
COC1CCC(C(=O)c2ccc3nc4c(cc3c2)CCCO4)CC1 (configuration not stated),/,2.7,-1.6%,/,/
CCCCOc1ccc(N=Cc2cccs2)cc1,?,4.0,2.2%,0.1%,-5.2%
C=CCNC(=S)NNc1nc(Nc2ccccc2)nc(N2CCCCC2)n1,15.7µM*,0.5,-9.4%,8.6%,7.6%
COc1cccc(-c2cc(N(C)Cc3ccco3)ncn2)c1,/,-0.9,-6.7%,/,/
CCOC(=O)c1[nH]c2ccc(OC)cc2c1NC(=S)N1CCN(c2ccccc2OC)CC1,3.98µM*,1.2,-7.1%,5.7%,3.2%
COc1cccc(C(=O)NCc2cn3cccc(C)c3n2)c1,9.3%[76.3 µM],/,/,/,/
Cc1c(NC(=O)Nc2ccc(Cl)cc2Cl)c(=O)n(-c2ccccc2)n1C,-9.3%,-4.8,0.5%,-0.5%,6.0%
COc1ccc(N(C(=O)CCl)C(C)(C(=O)Nc2c(C)cccc2C)c2ccccn2)cc1 (configuration not stated),13.8%,2.6,-5.3%,13µM*,?
CC(C)OC(=O)[C@H]1O[C@H](CCCCOCc2ccccc2)[C@@H](C)[C@H]2O[C@H]21,/,-0.9,-0.8%,/,/
CCCCNc1cc(NC(C)=O)cc2cc(OC)c(OC)cc12,?,-44.1*,0.2%,1.0%,-6.5%
C[C@@H]1O[C@@H](OC[C@H]2O[C@@H](Oc3c(-c4ccc(O)c(O)c4)oc4cc(O)cc(O)c4c3=O)[C@H](O)[C@@H](O)[C@@H]2O)[C@H](O)[C@H](O)[C@H]1O,3.16µM*,-1.6,-3.6%,0.8%,-1.6%[15.4 µM]
CC(C)CN=Cc1c(O)c([N+](=O)[O-])cc2oc3c(c12)CCCC3,1.6%,-32.1*,-0.5%,-0.3%,?
COc1ccc(C2/C=C\CN(C(=O)C3CC3)C(Cc3ccccc3)C(=O)N2Cc2ccc(F)cc2)cc1 (configuration not stated),/,-0.2,-1.6%,/,/
Cc1c(CNC(C)CCc2ccccc2)c(C(=O)O)c(C)n1Cc1ccc(F)cc1 (configuration not stated),15.2%[76.3 µM],/,/,/,/
CC12CN3CC(C)(CN(C1)C3c1c[nH]c3ccccc13)C2=O (configuration not stated),-7.9%,2.1,1.2%,-0.6%,?
CC1(C)OC(=O)C(=NNc2ccccc2)C(=O)O1,0.1%,-0.2,-18.0%,0.1%,-7.4%
SMILES,GAA glycogen,FBPA coupling cs,GAA spleen mod,B2AR arrestin,GAA inhib
CCN(CC)c1ccc(NC(=O)COC(=O)CCC(=O)c2cccs2)cc1,/,/,/,-0.1%,/
COc1ccc(N2C3=C(CC4=C2CC(C)(C)CC4=O)C(=O)CC(C)(C)C3)cc1,?,-48.1*,6.8%,0.2%,-4.1%
C(=C\c1ccco1)/C=N/n1cnnc1,-4.7%,-40.2*,5.7%,-0.4%,-6.6%
CCOC(=O)C1=C(C)NC(SCc2cc(=O)[nH][nH]2)=C(C#N)C1c1cccs1 (configuration not stated),31.4µM*,2.7,-19.8%,0.0%,-12.0%
O=c1c2ccccc2ncn1Cc1ccc(Cl)c(Cl)c1,0.3%[76.3 µM],0.0,/,-1.0%,/
Cc1cccc(C)c1NC(=O)CN(C)S(=O)(=O)c1ccc2c(c1)n(C)c(=O)c(=O)n2C,12.8%[76.3 µM],/,/,/,/
O=C(NCc1ccc(F)cc1)c1ccc(NC(=O)N2CC3CCCN3c3ccccc32)cc1 (configuration not stated),15.8µM*,/,/,/,/
O=c1c(O)c(-c2ccccc2O)oc2cc(O)cc(O)c12,/,0.1,3.0%,/,/
CC1=Nc2cccc3cccc(c23)N1,14µM*,0.1,2.8%,2.2%,-4.6%
O=C1C(NS(=O)(=O)c2ccc(Br)cc2)=C(N2CCCCC2)C(=O)c2ccccc21,/,-26.4,/,-0.8%,/
COc1ccc(-n2nnnc2SCC(=O)c2ccc(O)c(O)c2)cc1,8.84µM*,1.0,-5.3%,-0.6%,-10.0%
CCOc1cc2c(C#N)c(N3CCOCC3)nc(N)c2c(N)n1,9.5%,-47.9*,7.9%,0.2%,10.3%
CCC1CC=CC2C1C(=O)N(Cc1ccccc1)C2c1ccc(C(F)(F)F)cc1 (configuration not stated),/,2.3,-4.8%,/,/
O=C(Oc1c(CN2CCOCC2)cc(Cl)c2cccnc12)c1ccccc1Cl,-6.5%,-20.1,0.6%,3.55µM*,-34.2%
CC(C)NC[C@@H](O)c1ccc(O)c(O)c1,?,-31.0*,2.0%,/,-1.5%[15.4 µM]
Cc1ccc(C2=C/C(=C/c3cccnc3)C(=O)O2)c(C)c1,-1.0%,-35.0*,-2.3%,-1.4%,-12.0%
CC[C@H](C)C(=O)O[C@H]1CCC=C2C=C[C@H](C)[C@H](CC[C@@H]3C[C@@H](O)CC(=O)O3)[C@H]21,1.0%,0.2,-7.2%,-0.3%,-1.6%[15.4 µM]
O=C(NNc1ccc(-c2csnn2)cc1)c1ccccc1C(F)(F)F,9.92µM*,3.1,3.9%,0.2%,0.5%
CCc1nnc(NC(=O)c2ccc(Cl)nc2)s1,-8.0%,-24.0,4.1%,0.2%,1.1%
C=CC1=C2C=C(C3CC3)N(Cc3ccc4c(c3)OCO4)C=C2C(=O)C(C)(OC(=O)c2ccco2)C1=O (configuration not stated),/,-5.6,-0.2%[17.4 µM],/,/
CC(=O)Oc1cc2c(C(C)=O)coc2c2ccccc12,4.6%,-1.4,-0.2%,-0.1%,-6.0%
Cc1cc2nc(CSc3ccccc3)cc(=O)n2[nH]1,-5.3%,-30.9*,1.4%,0.1%,9.7%
CCCCC1=CC2=C(OC(C)=O)C(=O)C(C)(OC(=O)CCC(=O)OC)C(=O)C2=CO1 (configuration not stated),/,1.9,-5.4%,/,/
COc1cccc(/C=C2/C(=O)NN(c3ccc(F)cc3)C2=O)c1,?,3.3,/,-1.1%,/
COc1ccc(Cn2nnnc2C(c2cccs2)N2CCN(c3ccccc3)CC2)cc1 (configuration not stated),0.4%,-1.9,-3.7%,0.4%,-5.7%
COc1ccc(/C=N/Nc2nonc2N)c(OC)c1,35.2µM*,-3.2,2.6%,0.1%,-1.8%
CN(C)c1ccc(NC(=O)CSCc2nc3c(nnn3Cc3ccc(F)cc3)c(=O)[nH]2)cc1,5.2%,-36.5*,1.1%,-0.1%,-1.5%

# Compound activity deposited in PubChem by National Center for Advancing Translational Sciences (NCATS).
